Laboratory results from PubChem BioAssay (NCATS).
Values joined by “and” are separate entries in the source; they are usually repeats but may differ in a detail not shown here. Identical values can stand only once. Inconclusive results are not listed. Where a call stands in place of a potency, no number is given. Active and inactive are the calls of the source. Unless noted, the call rests on the fitted dose curve. Square brackets hold non-standard residues; d marks the D form. Peptide text beside a SMILES is read from it. * marks the point of attachment. Nva = CCC[C@H](N)C(=O)O; Cbz = O=C(OCc1ccccc1)*

Tests used:
[1] = qHTS for Inhibitors of the Functional Ribonucleoprotein Complex (vRNP) of Lassa (LASV) Arenavirus: LASV Primary Screen - GLuc reporter signal (AID 1347082; calls by dose curve; tested in HEK293 reporter line; further: nearly all actives have a fitted effect of over 60% in size; further: potency means the concentration at half of the fitted maximal effect)
[2] = qHTS for Inhibitors of the Functional Ribonucleoprotein Complex (vRNP) of Lassa (LASV) Arenavirus: Viability assay - alamar blue signal for LASV Primary Screen (AID 1347083; calls by dose curve; tested in HEK293 reporter line; further: nearly all actives have a fitted effect of over 80% in size; further: potency means the concentration at half of the fitted maximal effect)
[3] = qHTS for Inhibitors of the Functional Ribonucleoprotein Complex (vRNP) of Lymphocytic Choriomeningitis Arenaviruses (LCMV): Viability assay - alamar blue signal for LCMV Primary Screen (AID 1347085; calls by dose curve; tested in HEK293 reporter line; further: nearly all actives have a fitted effect of over 80% in size; further: potency means the concentration at half of the fitted maximal effect)
[4] = Primary qHTS to identify inhibitors of SARS-CoV-2 cell entry (AID 1645846); conditions: activity change, negative = inhibition: at 57.1 µM (top of the series) unless noted; further: nearly all actives have a fitted effect of over 45% in size; further: potency means the concentration at half of the fitted maximal effect
Method in brief: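 Using luciferase-reporting pseudoviruses carrying Wuhan-Hu-1 spike, the screen tracks entry into stably ACE2-expressing cells over 48 hr. Activity is expressed relative to spike particles versus particles lacking any fusion protein.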

[5] = qHTS profiling of the MIPE4 collection as inhibitors of Plasmodium falciparum (3D7) proliferation (AID 743344; call rule not given here); conditions: P. falciparum 3D7 in erythrocytes, SYBR Green DNA fluorescence, 72 h; at 28.5 µM (top of the series) unless noted
Method in brief: (§1)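 Parasite DNA was quantified by SYBR Green I fluorescence (ex 485, em 535 nm) after overnight lysis in saponin/Triton buffer at room temperature. Cultures at 0.3% parasitemia and 2.5% hematocrit were first exposed to compound for 72 h at 37 C; signals were normalised to artemisinin (0.29 uM) and vehicle wells.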

[6] = qHTS profiling of the MIPE4 collection as inhibitors of Plasmodium falciparum (DD2) proliferation (AID 743345; call rule not given here); conditions: P. falciparum Dd2 in erythrocytes, SYBR Green DNA, 72 h; at 28.5 µM (top of the series) unless noted
Method in brief: as §1

[7] = qHTS profiling of the MIPE4 collection as inhibitors of Plasmodium falciparum (HB3) proliferation (AID 743347; call rule not given here); conditions: P. falciparum HB3 in erythrocytes, SYBR Green DNA, 72 h; at 28.5 µM (top of the series) unless noted
Method in brief: as §1

[8] = molecular target: Nucleoprotein (Lymphocytic choriomeningitis virus (strain Armstrong)) (UniProt P09992); assay: qHTS for Inhibitors of the Functional Ribonucleoprotein Complex (vRNP) of Lymphocytic Choriomeningitis Arenaviruses (LCMV): LCMV Primary Screen - GLuc reporter signal (AID 1347086); further: nearly all actives have a fitted effect of over 70% in size
Sequence of Nucleoprotein (Lymphocytic choriomeningitis virus (strain Armstrong)) (P09992 whole entry, looked up): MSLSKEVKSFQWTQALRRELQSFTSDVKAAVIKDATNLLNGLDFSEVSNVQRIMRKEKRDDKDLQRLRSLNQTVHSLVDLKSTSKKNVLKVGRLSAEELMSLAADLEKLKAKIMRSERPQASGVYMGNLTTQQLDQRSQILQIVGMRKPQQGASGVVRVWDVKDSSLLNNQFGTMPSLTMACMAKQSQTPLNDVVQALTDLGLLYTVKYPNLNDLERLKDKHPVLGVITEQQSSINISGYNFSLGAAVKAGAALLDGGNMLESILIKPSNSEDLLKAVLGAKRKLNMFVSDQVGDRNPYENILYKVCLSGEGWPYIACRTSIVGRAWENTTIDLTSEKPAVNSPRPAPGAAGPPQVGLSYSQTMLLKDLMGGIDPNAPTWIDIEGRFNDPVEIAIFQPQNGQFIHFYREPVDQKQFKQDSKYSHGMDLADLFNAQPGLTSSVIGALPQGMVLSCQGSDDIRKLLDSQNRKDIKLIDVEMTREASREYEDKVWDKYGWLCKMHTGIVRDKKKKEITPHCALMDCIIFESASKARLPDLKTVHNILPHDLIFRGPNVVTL

[9] = Primary qHTS for Huh7 cytotoxicity: counterscreen for inhibitors of MERS-S pseudotyped particle cell entry (AID 1479147); conditions: outcome: dose series up to 57.1 µM unless noted
[10] = Primary qHTS for inhibitors of MERS-S pseudo-typed particle cell entry (AID 1479149); further: nearly all actives have a fitted effect of over 60% in size
[11] = Primary qHTS for Vero E6 cytotoxicity: counterscreen for inhibitors of SARS-S pseudo-typed particle cell entry (AID 1479150); conditions: outcome: dose series up to 57.1 µM unless noted
[12] = Cytotoxicity counterscreen for inhibitors of SARS-CoV-2 cell entry (AID 1645845); further: nearly all actives have a fitted effect of over 50% in size; further: potency means the concentration at half of the fitted maximal effect
Method in brief: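 Counterscreen run in the same HEK293-ACE2 line as the pseudotyped-particle entry assay, without particles. Viability after 48 h at 37 C was read as ATP luminescence, scaled between cell-containing and cell-free wells.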

[13] = qHTS profiling of the MIPE4 collection as inhibitors of Plasmodium falciparum (DD2) proliferation (Rep 2) (AID 743346; call rule not given here); conditions: P. falciparum Dd2 in erythrocytes, SYBR Green DNA, 72 h; at 28.5 µM (top of the series) unless noted
Method in brief: as §1

[14] = Confirmatory qHTS for VERO E6 Cytotoxicity Assay: Counterscreen for SARS-CoV-2 CPE Assay (AID 1508605); further: potency means the concentration at half of the fitted maximal effect; nearly all actives have a fitted effect of over 60% in size
[15] = molecular target: Ubiquitin carboxyl-terminal hydrolase 1 (Homo sapiens) (UniProt O94782); assay: Inhibitors of USP1/UAF1: Pilot qHTS (AID 504865; active means well fitted curve in the direction sought with a large enough effect; an effect the other way counts as inactive or inconclusive; further: potency means the concentration at half of the fitted maximal effect; nearly all actives have a fitted effect of over 35% in size)
Sequence of Ubiquitin carboxyl-terminal hydrolase 1 (Homo sapiens) (O94782 whole entry, looked up): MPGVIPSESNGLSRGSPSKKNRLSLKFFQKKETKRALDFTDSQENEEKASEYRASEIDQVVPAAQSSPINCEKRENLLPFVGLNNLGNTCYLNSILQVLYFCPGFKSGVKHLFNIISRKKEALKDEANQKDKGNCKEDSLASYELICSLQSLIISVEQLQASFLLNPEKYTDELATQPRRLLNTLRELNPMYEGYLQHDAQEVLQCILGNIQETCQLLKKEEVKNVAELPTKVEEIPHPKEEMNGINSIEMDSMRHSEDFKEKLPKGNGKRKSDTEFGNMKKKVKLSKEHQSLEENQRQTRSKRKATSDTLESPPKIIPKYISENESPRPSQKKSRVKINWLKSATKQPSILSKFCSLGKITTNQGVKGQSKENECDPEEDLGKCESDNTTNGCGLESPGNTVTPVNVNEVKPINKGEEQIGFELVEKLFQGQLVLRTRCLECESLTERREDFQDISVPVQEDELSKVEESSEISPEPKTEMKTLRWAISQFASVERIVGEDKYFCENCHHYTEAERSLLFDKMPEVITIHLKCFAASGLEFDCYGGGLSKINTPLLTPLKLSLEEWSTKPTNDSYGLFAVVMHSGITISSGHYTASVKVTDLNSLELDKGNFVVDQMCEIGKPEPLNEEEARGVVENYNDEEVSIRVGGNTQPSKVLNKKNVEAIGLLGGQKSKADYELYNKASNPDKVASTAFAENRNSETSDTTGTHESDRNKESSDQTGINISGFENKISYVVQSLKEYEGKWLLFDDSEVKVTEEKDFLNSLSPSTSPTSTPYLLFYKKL
Method in brief: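 Enzyme-free wells gave the negative control, while test wells held 1nM USP1/UAF1 preincubated with compound for 15 min at room temperature. Ub-Rho at 150nM final started the reaction, and fluorescence at 480/540 nm was recorded kinetically.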

[16] = S16 Schwann cell PMP22 intronic element beta-lactamase assay (AID 624044); further: potency means the concentration at half of the fitted maximal effect; nearly all actives have a fitted effect of over 15% in size
Method in brief: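 Beta-lactamase reporter under a PMP22 intronic regulatory element in stable S16 rat Schwann cells; 24 h compound exposure. 460 nm blue signal normalized between DMSO (0%) and potassium clavulanate, with 535 nm FRET tracking viability; curves classed by r2 and response.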

[17] = Primary qHTS for inhibitors of SARS-S pseudo-typed particle cell entry (AID 1479145); further: potency means the concentration at half of the fitted maximal effect; nearly all actives have a fitted effect of over 45% in size
[18] = Validation screen for inhibitors of Lassa infection (AID 463096)
[19] = Inducers of the Endoplasmic Reticulum Stress Response (ERSR) in human glioma: Validation (AID 504836; active means well fitted curve in the direction sought with a large enough effect; an effect the other way counts as inactive or inconclusive)
Method in brief: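 Stably transfected U87-MG glioma cells carrying a GRP78-based luciferase sensor; 16 h compound incubation. Luminescence end-point read 10 min after Bright-Glo addition at room temperature.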

[20] = molecular target: Alpha-galactosidase (Coffea arabica) (UniProt Q42656); assay: Counterscreen for Glucocerebrosidase Inhibitors: qHTS Assay for Coffee Bean alpha-Galactosidase at pH 4.5 (AID 957; active means well fitted curve in the direction sought with a large enough effect; an effect the other way counts as inactive or inconclusive)
Sequence of Alpha-galactosidase (Coffea arabica) (Q42656 whole entry, looked up): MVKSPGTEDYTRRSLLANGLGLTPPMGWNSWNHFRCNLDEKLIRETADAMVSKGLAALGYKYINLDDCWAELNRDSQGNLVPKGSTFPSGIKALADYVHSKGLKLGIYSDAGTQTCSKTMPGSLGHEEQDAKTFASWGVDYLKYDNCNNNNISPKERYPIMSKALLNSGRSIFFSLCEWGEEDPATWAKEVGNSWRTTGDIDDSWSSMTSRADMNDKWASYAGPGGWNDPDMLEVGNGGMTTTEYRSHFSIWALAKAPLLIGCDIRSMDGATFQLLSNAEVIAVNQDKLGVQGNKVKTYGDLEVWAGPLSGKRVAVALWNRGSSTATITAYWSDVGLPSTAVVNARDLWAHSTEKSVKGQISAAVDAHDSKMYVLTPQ
Method in brief: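 Quantitative HTS of compounds (0.7 nM to 77 uM) against coffee bean alpha-galactosidase at pH 4.5, measuring 4-methylumbelliferone fluorescence released from 80 uM substrate.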

[21] = molecular target: Alpha-galactosidase (Coffea arabica) (UniProt Q42656); assay: Counterscreen for Glucocerebrosidase Inhibitors: qHTS Assay for Coffee Bean alpha-Galactosidase at pH 5.9 (AID 998; active means well fitted curve in the direction sought with a large enough effect; an effect the other way counts as inactive or inconclusive)
Method in brief: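 Enzyme 2 nM + cpd (0.7 nM–77 uM titration) + 4-MU-alpha-Gal 80 uM, pH 5.9 citrate/Tween-20, RT 20 min, NaOH/glycine stop pH 10, fluor 365/440. Normalized to no-enzyme and full-activity controls; Hill-fit AC50.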

[22] = molecular target: Cytochrome P450 3A4 (Homo sapiens) (UniProt P08684); assay: qHTS Assay for Inhibitors and Substrates of Cytochrome P450 3A4 (AID 884; active means well fitted curve in the direction sought with a large enough effect; an effect the other way counts as inactive or inconclusive; further: potency means the concentration at half of the fitted maximal effect; nearly all actives have a fitted effect of over 50% in size)
Sequence of Cytochrome P450 3A4 (Homo sapiens) (P08684 whole entry, looked up): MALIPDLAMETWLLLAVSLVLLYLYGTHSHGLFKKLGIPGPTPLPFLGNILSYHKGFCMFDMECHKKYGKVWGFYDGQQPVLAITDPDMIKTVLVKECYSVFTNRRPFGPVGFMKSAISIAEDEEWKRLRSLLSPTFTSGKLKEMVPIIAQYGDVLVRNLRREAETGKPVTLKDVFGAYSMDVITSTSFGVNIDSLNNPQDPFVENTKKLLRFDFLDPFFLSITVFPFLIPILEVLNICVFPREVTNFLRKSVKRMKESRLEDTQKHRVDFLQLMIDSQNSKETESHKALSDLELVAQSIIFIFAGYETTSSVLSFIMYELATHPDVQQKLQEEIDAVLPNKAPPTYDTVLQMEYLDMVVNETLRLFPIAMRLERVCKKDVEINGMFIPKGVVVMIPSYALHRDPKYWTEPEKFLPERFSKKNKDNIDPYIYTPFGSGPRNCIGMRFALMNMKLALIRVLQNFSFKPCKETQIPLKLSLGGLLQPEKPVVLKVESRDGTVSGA
Method in brief: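 Luminescent readout of luciferin produced by CYP3A4 (20 nM) dealkylation of Luciferin-PPXE, 25 uM (its KM). NADPH-driven reaction ran 60 min at RT after 10 min compound preincubation; data scaled to 57 uM ketoconazole as 100% inhibition.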

[23] = molecular target: Cytochrome P450 3A4 (Homo sapiens) (UniProt P08684); assay: qHTS Assay for Activators of Cytochrome P450 3A4 (AID 885; active means well fitted curve in the direction sought with a large enough effect; an effect the other way counts as inactive or inconclusive; further: nearly all actives have a fitted effect of over 65% in size)
Method in brief: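 Luminescent readout of luciferin formed from 25 uM Luciferin-PPXE (KM level) by 20 nM CYP3A4 in 200 mM KPO4, with 60 min NADPH-driven reaction at room temperature after 10 min compound exposure. Ketoconazole (57 uM) defined 100% inhibition.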

## NC[C@H]1O[C@H](O[C@@H]2[C@@H](O)[C@@H](O[C@H]3O[C@H](CO)[C@@H](O)[C@H](N)[C@@H]3O)[C@H](N)C[C@@H]2N)[C@H](O)[C@@H](O)[C@H]1O
[1]
  Potency: inactive
[2]
  Potency: inactive
[3]
  Potency: inactive
[4]
  activity change, negative = inhibition: -26.9%

## C=C1C[C@@]2(O)O[C@@]3(C[C@H]2C(C)C)[C@H](C)CC[C@H]13
[5]
  parasite growth, % of DMSO control: 70.7%
[6]
  parasite growth remaining, % of DMSO control (lower = more inhibition): 75.7%
[7]
  growth, % of control: 68.4%
[1]
  Potency: inactive
[2]
  Potency: inactive
[3]
  Potency: inactive
[8]
  Potency: inactive

## CC[C@@]1(O)C[C@H](O[C@H]2C[C@H](N(C)C)[C@H](O[C@H]3C[C@H](O)[C@H](O[C@H]4CCC(=O)[C@H](C)O4)[C@H](C)O3)[C@H](C)O2)c2c(cc3c(c2O)C(=O)c2c(O)cccc2C3=O)[C@@H]1C(=O)OC
[1]
  Potency: inactive
[2]
  Potency: 0.344 µM (active)
[3]
  Potency: 0.344 µM (active)
[9]
  outcome: inactive
[10]
  Potency: inactive
[11]
  outcome: inactive
[12]
  Potency: inactive

## CC(=O)N[C@H]1[C@@H]([C@H](O)[C@H](O)CO)OC(C(=O)O)=C[C@@H]1N=C(N)N
[5]
  parasite growth, % of DMSO control: 96.2%
[6]
  parasite growth remaining, % of DMSO control (lower = more inhibition): 100%
[13]
  parasite growth, % of control (lower = inhibition): 142%
[7]
  growth, % of control: 100%
[1]
  Potency: inactive
[2]
  Potency: inactive
[3]
  Potency: inactive
[8]
  Potency: inactive

## CCC[C@@H](C=O)NC(=O)[C@H](CC(C)C)NC(=O)[C@H](CC(C)C)NC(=O)OCc1ccccc1 (Cbz-Leu-Leu-[Nva]-aldehyde)
[1]
  Potency: 3.43 µM (active)
[2]
  Potency: 5.44 µM (active)
[3]
  Potency: 12.2 µM (active)
[14]
  Potency: 0.714 µM (active)
[4]
  Potency: 0.891 µM (active)

## CC(C)n1cnc2c(NCCCCCCNC(=O)OC(C)(C)C)nc(NCCO)nc21
[1]
  Potency: inactive
[2]
  Potency: inactive
[3]
  Potency: inactive
[4]
  Potency: 28.2 µM (active)

## COc1cccc2c1C(=O)c1c(O)c3c(c(O)c1C2=O)C[C@@](O)(C(=O)CO)C[C@@H]3O[C@H]1C[C@H](N)[C@H](OC2CCCCO2)[C@H](C)O1 (stereo partly drawn)
[15]
  Potency: 44.7 µM (active)
[16]
  Potency: 5.62 µM (active)
[1]
  Potency: inactive
[2]
  Potency: 6.11 µM (active)
[3]
  Potency: 6.85 µM (active)
[17]
  Potency: 7.94 µM (active)
[10]
  Potency: inactive
[11]
  outcome: inactive
[12]
  Potency: 12.6 µM (active)
[4]
  activity change, negative = inhibition: -97.2% and -91.8%

## COc1cc(CNC(=O)CCCCC=CC(C)C)ccc1O
[5]
  parasite growth, % of DMSO control: 92.4%
[6]
  parasite growth remaining, % of DMSO control (lower = more inhibition): 103%
[7]
  growth, % of control: 105%
[1]
  Potency: inactive
[2]
  Potency: inactive
[3]
  Potency: inactive
[8]
  Potency: inactive

## CN(C)CCCC1(c2ccc(F)cc2)OCc2cc(C#N)ccc21 (stereo not drawn)
[18]
  Potency: inactive
[19]
  outcome: inactive
[1]
  Potency: inactive
[2]
  Potency: inactive
[3]
  Potency: inactive
[9]
  outcome: inactive
[11]
  outcome: inactive
[12]
  Potency: inactive

## CC(C)Cc1ccc([C@H](C)C(=O)O)cc1
[20]
  outcome: inactive
[21]
  outcome: inactive
[1]
  Potency: inactive
[2]
  Potency: inactive
[3]
  Potency: inactive
[8]
  Potency: inactive

## COc1ccc2ccc(=O)oc2c1CC=C(C)C
[22]
  Potency: 15.8 µM (active)
[23]
  Potency: inactive
[1]
  Potency: inactive
[2]
  Potency: inactive
[3]
  Potency: inactive
[8]
  Potency: inactive

## C[C@H](CCC(=O)O)[C@H]1CCC2C3CC[C@@H]4C[C@H](O)CC[C@]4(C)C3CC[C@@]21C (stereo partly drawn)
[5]
  parasite growth, % of DMSO control: 97.3%
[13]
  parasite growth, % of control (lower = inhibition): 65%
[1]
  Potency: inactive
[2]
  Potency: inactive
[3]
  Potency: inactive
[8]
  Potency: inactive
